# This excerpt belongs to a sample that is enriched for hits.
# Tgondii IFNg: blocks Toxoplasma gondii growth in the presence of IFN-gamma; Toxoplasma gondii growth in IFN-gamma-treated host cells; hits give low values; actives 3.8% (n = 69,000); activity change, negative = inhibition, % (concentration not given with the values); in the data active means activity change below about -70%, passing the limit was not always enough;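 further: host cells are HeLa cells infected with Toxoplasma gondii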
# * = called active by the depositor; ! = not active in a repeat.
SMILES,Tgondii IFNg
C#CC1(OCC(O)CN2CCN(c3ccccc3OC)CC2)CCCCC1 (stereo not drawn),18
O=C1c2ccccc2-c2n[nH]c3cccc1c23,-91*!
Clc1ccc(-c2cn[nH]c2C2CCCNC2)cc1 (stereo not drawn),1
CCCC(=O)N1CCc2c([nH]c3ccccc23)C1c1ccc(SC)cc1 (stereo not drawn),-24
O=C(Nc1cccc2c1CCCC2)C1CCN(S(=O)(=O)c2ccc3[nH]c(=O)ccc3c2)CC1,122
FC(F)(F)c1ccccc1CCC1CCCN(Cc2ncc[nH]2)C1 (stereo not drawn),-38
Nc1cc2ncnc(Nc3cccc(Br)c3)c2cc1N,11
COCC(=O)N1Cc2nnn(C)c2C(COCc2ccccn2)C1 (stereo not drawn),3
c1ccc(CN2CCCN(c3nc4c(c5nncn35)CCCC4)CC2)cc1,-8
Cc1ccc(S(=O)(=O)N2CCC3(CC3C(=O)Nc3cccc(F)c3)C2)cc1F (stereo not drawn),-65
O=c1c(N=Nc2ccccc2)c(-c2ccccc2)[nH]n1-c1ccccc1,11
COc1ccc2c(c1)NC1(CCN(C(=O)Nc3ccccc3F)CC1)c1cccn1-2,120
COC[C@H]1CCCN1Cc1ccc(C(=O)Nc2cnn(C)c2)cc1,3
CCOc1ccc2nc(NC(=O)c3ccc(OC)c(OC)c3)sc2c1,-24
Cn1cc(CN2CCC(C(O)(c3ccccc3)c3ccccc3)CC2)cn1,4
O=C(CC1C2CCCC1CN(CCO)C2)Nc1cccc(F)c1 (stereo not drawn),-2
O=C(c1ccncc1)N1CCc2c([nH]c3ccccc23)C1c1ccccc1 (stereo not drawn),337
CN(Cc1ccc(-n2cccn2)cc1)Cc1cccc2nonc12,11
Cc1ccc(C(=O)N2CCOCC2)cc1,-3
CCN1C(=O)CCc2cc(NS(=O)(=O)c3ccc(C4CCCCC4)cc3)ccc21,-95*
O=C(O)c1ccccc1CN1CC[C@@]2(O)CCCC[C@H]2C1,3
Cc1cc(NC(=S)NC(=O)c2cccs2)ccc1-c1cc2ccccc2oc1=O,-80*
Cc1ccc(S(=O)(=O)N2CC(C(=O)Nc3cccc(F)c3)C3(CCOCC3)C2)cc1 (stereo not drawn),-75*
O=S1(=O)N=C(C2CCCN(S(=O)(=O)N3CCCC3)C2)Nc2ccccc21 (stereo not drawn),10
Cc1cc(-c2ccc3c(c2)CCO3)cnc1N,13
SMILES,Tgondii IFNg
FC(F)(F)C1CN(c2nc(-c3ccccc3)no2)CCO1 (stereo not drawn),21
CCCCNC(=O)CN(C)C(=O)c1cccc(-c2ccc(O)cc2)c1,2
CC(C)N1CCc2c(CNC(=O)c3nccn3C)cncc2C1,-11
c1ccc(-c2nnc(-c3nc(NCCN4CCOCC4)c4ccccc4n3)o2)cc1,-48
Cc1c(-c2ccccc2)n(-c2ccccc2)c2ccccc12,-90*
COc1ccc(OC)c(CNC(=O)c2nc(N3CCOCC3)c3ccccc3n2)c1,-40
COc1ccc([C@@H]2CC(=O)c3c(O)cc(O)cc3O2)cc1O,-77*!
CCN1CCC2(CC1)OC(=O)C(C)=C2C(=O)Nc1ccc2c(c1)OCO2,124
CCCCOc1ccc(CNC(=O)c2ccc(-c3nc(CN4CCc5ccccc54)c(C)o3)cc2)cc1,-94*
CCCCCCOc1nsnc1C1=CCCN(C)C1,-75*
CS(=O)(=O)c1ccc(-c2cccc(-n3cnnc3)c2)cc1,-51
COc1ccc(OC)c(S(=O)(=O)N2CCC3(CC2)Nc2cc(C)ccc2-n2cccc23)c1,11
COc1cc(C)c(Cl)cc1S(=O)(=O)Nc1ccncc1,-1
COc1ccccc1NC(=O)c1ccc2nsnc2c1,70
O=C(c1cc2c([nH]1)CCCC2)N1CCC(CCN2CCOCC2)CC1,-7
CC(C)n1nc(-c2ccc3oc(N)nc3c2)c2c(N)ncnc21,-83*
CN1CCN(CCC2CCCCN2)CC1 (stereo not drawn),17
CCCCCCCCNC(C)C(O)c1ccc(SC(C)C)cc1 (stereo not drawn),-78*!
COc1ccc(C(=O)NCCc2sc(-c3ccc(F)cc3)nc2C)cc1,-22
Cc1cc(C)n(C(C)CC(=O)NCCc2nc3ccc(Cl)cc3[nH]2)n1 (stereo not drawn),-44
CC(NC(=O)Cc1cc(F)cc(F)c1)C(=O)NC(C(=O)OC(C)(C)C)c1ccccc1 (stereo not drawn),18
CCN1c2cc(C)ccc2-n2cccc2C12CCN(S(=O)(=O)c1ccc(Cl)s1)CC2,-61
C[C@H]1CN([C@@H](C)CO)S(=O)(=O)c2ccc(C#CC3(O)CCCC3)cc2O[C@H]1CN(C)C(=O)Nc1cccc(F)c1,-62
Cc1cccc(NC(=O)C(=O)NCCc2sc(-c3ccccc3)nc2C)c1,-36
COc1cc2c(cc1OC)C(c1sc3ccccc3c1Cl)=NCC2,-113*
SMILES,Tgondii IFNg
Cc1cc(C)cc(NC(=O)N2CCC3(CC2)Nc2cc(C)ccc2-n2cccc23)c1,-108*
COc1ccc(-c2nc3c(s2)CN(C(=O)Nc2ccc(C)cc2C)CC3)cc1,53
CCc1ncc(-c2c(-c3ccccc3)ncn2Cc2ccccc2F)cn1,21
CCn1ncnc1CN1CCCC(c2n[nH]c(=O)n2-c2ccccc2)C1 (stereo not drawn),-19
O=C(NCCc1c[nH]c2ccc(Cl)cc12)c1cccs1,11
c1ccc2c(NC3=NCCCCS3)cccc2c1,-15
C=CCn1c(=O)c(C(=O)NC2CCCCC2)c(O)c2ccccc21,89
Cc1ccc(C(=O)Nc2ccc(Oc3cc4cnn(C)c4cc3-c3cn[nH]c3)c(F)c2)c(=O)n1-c1ccc(F)cc1,-74*
CNC(=O)c1ccc(Nc2ncc(C(F)(F)F)c(NCc3nccnc3N(C)S(C)(=O)=O)n2)cc1,-85*
O=c1[nH]nc2c(-c3ccccc3)c(-c3ccccc3)c(-c3ccccc3)nn12,-106*
COc1ccc(C(=O)NCCc2csc(-c3ccc(Cl)cc3)n2)cc1OC,15
Cc1ccc(-c2cc(O)c3c(c2)CN(C(=O)c2cccc(F)c2)CCO3)s1,-70*
CCOc1cc(C(F)(F)F)c(C(=O)N(CC)c2ccc(Cl)cc2)cn1,3
CC1=C(C(=O)NCc2ccccc2Cl)C2(CCN(S(=O)(=O)c3cccs3)CC2)OC1=O,28
CCS(=O)(=O)N1Cc2nccn2CC(COc2cccnc2)C1 (stereo not drawn),10
CCOc1cccc(CC(=O)N2CCc3c([nH]c4ccccc34)C2c2ccc(Cl)cc2)c1OCC (stereo not drawn),-29
O=C(Cn1ncc2c(N3CCN(c4ccccn4)CC3)ncnc21)Nc1ccccc1Br,60
CCc1ccccc1-c1ncnc2[nH]ccc12,14
CCOC(=O)N1CCC2(CC1)OC(=O)C(C)=C2C(=O)NCCN1CCOCC1,187

# Source: PubChem BioAssay
